Results on seven molecules are retold here after PubChem BioAssay (Tox21).

Experiment [1] can be described thus: qHTS assay to identify small molecule agonists of the hypoxia (HIF-1) signaling pathway - cell viability counter screen (AID 1224844; calls by dose curve; further: nearly all actives have a fitted effect of over 50% in size; further: potency means the concentration at half of the fitted maximal effect). An outline of the steps: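 ME-180 HRE-bla cells, 2,000/well, 0.5% dialyzed FBS; 5 hr settle, 17 hr compound at 37C/5% CO2; CCF4-AM reporter read first, then CellTiter-Glo luminescence after 30 min RT.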
The nature of experiment [2]: qHTS assay to identify small molecule agonists of the hypoxia (HIF-1) signaling pathway (AID 1224846; active means well fitted activation curve with a large enough effect in the signal ratio in the repeat runs, not every such curve was filed as active; the % refers to the signal ratio). In outline: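 Cell line: CellSensor HRE-bla ME-180; 2,000 cells/well; 0.5% dialyzed FBS; 5 h preincubation; DMSO compound pin transfer; 17 h, 37C, 5% CO2; CCF4-AM added; bla FRET signal scored for activation.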
Background: In qHTS, concentration-response curves come from the screen itself.

Experiment [3] can be described thus: qHTS assay to identify small molecule antagonists of the estrogen related receptor (ERR) signaling pathway from Tox21 library (AID 1224848). Further: nearly all actives have a fitted effect of over 50% in size. Further: potency means the concentration at half of the fitted maximal effect. An outline of the steps:
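Reading was by luminescence 30 min after ONE-Glo addition. Before that, ERR cells at 2,000 per well had rested 6 h at 37 C/5% CO2 and then received pin-tooled compounds in DMSO for 18 h at 37 C.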

The nature of experiment [4]: qHTS assay to identify small molecule agonists of the estrogen related receptor (ERR) signaling pathway from Tox21 library (AID 1224849; calls by dose curve; further: nearly all actives have a fitted effect of over 15% in size). Conditions: ERR reporter cell line, ONE-Glo luciferase, 18 h; at 92.4 µM (top of the series) unless noted. An outline of the steps: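 ERR cells, 6 h pre-incubation 37 C/5% CO2; cpd in DMSO pinned; 18 h 37 C; ONE-Glo added, 30 min RT; luminescence read. Agonist mode, qHTS.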

A short description of experiment [5]: qHTS RealTime-Glo MT Cell Viability Assay in HEK293 cells - 32 hour (AID 1224868). Further: nearly all actives have a fitted effect of over 50% in size. Further: potency means the concentration at half of the fitted maximal effect. An outline of the steps:
(§1)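 Quantitative high-throughput screen of the Tox21 10K library in HEK293: cells and RealTime-Glo reagents plated together, compound added at 5 h, luminescence monitored through 40 h at 37 C.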

Experiment [6] can be described thus: A CellTox Green Cytotoxicity Assay to monitor cytotoxicity in HEK293 cells - 0 hour (AID 1224869). Further: nearly all actives have a fitted effect of over 50% in size. An outline of the steps: (§2)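 Nonlytic real-time cytotoxicity: HEK293 + CellTox Green reagent plated, 5 h preincubation, pintool compound addition (23 nL in DMSO), 37 C for 40 h, fluorescence measured at successive time points.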
Experiment [7] can be described thus: qHTS RealTime-Glo MT Cell Viability Assay in HepG2 cells - 40 hour (AID 1224870). Further: nearly all actives have a fitted effect of over 50% in size. Further: potency means the concentration at half of the fitted maximal effect. An outline of the steps:
(§3)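 Real-time viability: cells seeded at 600 per well together with NanoLuc and cell-permeant prosubstrate, compounds added after 5 h incubation. Luminescence tracked at 0, 8, 16, 24, 32 and 40 h of exposure.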

A short description of experiment [8]: qHTS RealTime-Glo MT Cell Viability Assay in HEK293 cells - 16 hour (AID 1224872). Further: nearly all actives have a fitted effect of over 50% in size. Further: potency means the concentration at half of the fitted maximal effect. In outline: as §1
A short description of experiment [9]: A CellTox Green Cytotoxicity Assay to monitor cytotoxicity in HepG2 cells - 16 hour (AID 1224876). Further: nearly all actives have a fitted effect of over 45% in size. Further: potency means the concentration at half of the fitted maximal effect. An outline of the steps:
(§4)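 Read-out is fluorescence of a cyanine dye excluded from live cells that stains DNA of dead HepG2 cells, with signal proportional to cytotoxicity. Plates were read at 0, 8, 16, 24, 32 and 40 h after compound addition.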

Experiment [10] in a line: A CellTox Green Cytotoxicity Assay to monitor cytotoxicity in HepG2 cells - 24 hour (AID 1224878). Further: nearly all actives have a fitted effect of over 45% in size. Further: potency means the concentration at half of the fitted maximal effect. In outline:
as §4

Experiment [11] can be described thus: A CellTox Green Cytotoxicity Assay to monitor cytotoxicity in HepG2 cells - 40 hour (AID 1224879). Further: nearly all actives have a fitted effect of over 40% in size. Further: potency means the concentration at half of the fitted maximal effect. In outline:
as §4

Experiment [12] in a line: qHTS RealTime-Glo MT Cell Viability Assay in HEK293 cells - 0 hour (AID 1224880). Further: nearly all actives have a fitted effect of over 45% in size. Further: potency means the concentration at half of the fitted maximal effect. An outline of the steps:
(§5)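 Cells were seeded together with NanoLuc luciferase and a prosubstrate that viable cells reduce to a luciferase substrate. After a 5 h incubation at 37 C/5% CO2, compounds were added and luminescence was measured repeatedly during 40 h of treatment.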

A short description of experiment [13]: qHTS assay to identify small molecule agonists of H2AX - cell viability counter screen (AID 1224847; calls by dose curve; further: nearly all actives have a fitted effect of over 30% in size; further: potency means the concentration at half of the fitted maximal effect). An outline of the steps:
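Read-out: CellTiter-Glo luminescence, 30 min RT. Cells: wild-type CHO-K1, 1000/well, 10% FBS, plated overnight at 37C. Treatment: 15 concentrations, 3 hr, 37C, 0.76% DMSO.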

A short description of experiment [14]: qHTS RealTime-Glo MT Cell Viability Assay in HepG2 cells - 24 hour (AID 1224867). Further: nearly all actives have a fitted effect of over 50% in size. Further: potency means the concentration at half of the fitted maximal effect. In outline: (§6)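 Compound treatment began 5 h after plating HepG2 cells (600/well) with NanoLuc luciferase and prosubstrate. Plates stayed at 37 C for 40 h; luminescence was captured at six time points, 0 h through 40 h.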
Experiment [15] can be described thus: A CellTox Green Cytotoxicity Assay to monitor cytotoxicity in HEK293 cells - 40 hour (AID 1224871). Further: nearly all actives have a fitted effect of over 45% in size. Further: potency means the concentration at half of the fitted maximal effect. In outline:
as §2

The nature of experiment [16]: qHTS RealTime-Glo MT Cell Viability Assay in HepG2 cells - 8 hour (AID 1224873). Further: nearly all actives have a fitted effect of over 55% in size. Further: potency means the concentration at half of the fitted maximal effect. In outline: as §3
Experiment [17] can be described thus: qHTS RealTime-Glo MT Cell Viability Assay in HEK293 cells - 40 hour (AID 1224874). Further: nearly all actives have a fitted effect of over 50% in size. Further: potency means the concentration at half of the fitted maximal effect. The following applies: RealTime-Glo luminescence; max response: stronger effect = lower value. An outline of the steps:
as §5

Experiment [18] is described as follows: A CellTox Green Cytotoxicity Assay to monitor cytotoxicity in HEK293 cells - 24 hour (AID 1224875). Further: nearly all actives have a fitted effect of over 45% in size. Further: potency means the concentration at half of the fitted maximal effect. In outline:
as §2

Experiment [19] can be described thus: qHTS RealTime-Glo MT Cell Viability Assay in HepG2 cells - 32 hour (AID 1224877). Further: nearly all actives have a fitted effect of over 55% in size. Further: potency means the concentration at half of the fitted maximal effect. An outline of the steps: as §6

Values without a mark were called inactive. Records with an inconclusive call do not appear. Calls of active or inactive are those of the source. Unless noted, the call rests on the fitted dose curve; in most records, active means well fitted curve in the direction sought with a large enough effect in the repeat runs; inconclusive means weak or mixed curves; inactive means no such curve, though single readings can be large; an effect the other way counts as inactive or inconclusive.
On the % scale 0 is the no-effect control and ±100 the full control effect.

Consider `CCc1cccc(C)c1N(C(=O)CCl)[C@@H](C)COC`, for which the Potency in experiment [1] is 49 µM (active); in [3] it was 61.1 µM (active); in [9] it was 49 µM (active); in experiment [10] it was 49 µM (active); in [11], 49 µM (active). In addition, the Potency entry in experiment [2], in [5], in [6], in experiment [7], in experiment [8] and in experiment [12] was “inactive” in each case. Further, the activity change, positive = activation in experiment [4] was -67.3%.
With `CC(=O)[O-].CC(=O)[O-].CC(=O)[O-].[Cr+3]`, the Potency result in experiment [1], in experiment [2], in experiment [13], in experiment [14], in experiment [5] and in [6] was “inactive” each time. For the same molecule, the Potency entry in experiment [7], in experiment [15], in [8], in experiment [16], in experiment [18] and in experiment [9] was “inactive” each time. The Potency result in [19], in experiment [10], in [11] and in experiment [12] was “inactive” throughout. Besides, the max response in [17] was -0.681%.
Consider `NC(=O)C(Cl)Cl`, for which the Potency entry in experiment [1], in experiment [2], in experiment [13], in [14], in experiment [5] and in [6] was “inactive” throughout. Also, the Potency result in experiment [15], in experiment [8], in [16], in [18], in experiment [9] and in [19] was “inactive” in each case. Also, the Potency entry in experiment [10], in [11] and in [12] was “inactive” in each case. In [17], the max response is 3.34%.
Turning to `C=CCOC(=O)c1ccccc1N`, the Potency result in [1], in [2], in [14], in experiment [5], in experiment [6] and in experiment [8] was “inactive” each time. The Potency entry in experiment [16], in [9], in [19], in experiment [11] and in experiment [12] was “inactive” throughout. Besides, in experiment [4], the activity change, positive = activation was -28.9%. Also, the max response in experiment [17] was -17.8%.
For `CN(C)c1ccc(N)cc1`, the Potency entry in experiment [1], in [2], in experiment [6], in experiment [7], in experiment [18] and in [9] was “inactive” in each case. The Potency result in experiment [19], in experiment [11] and in experiment [12] was “inactive” in each case. In addition, the results for the Potency in experiment [13], in experiment [5] and in experiment [17] were 87.6 µM (active), 24 µM (active) and 47.8 µM (active), respectively.
In the case of `Nc1ccc(Cl)cc1C(=O)c1ccccc1F`, the Potency entry in [1], in [2], in [13], in experiment [3], in experiment [14] and in experiment [5] was “inactive” in each case. The Potency entry in experiment [6], in experiment [15], in experiment [8], in [16], in experiment [18] and in experiment [19] was “inactive” each time. In [12], the Potency result was “inactive”. Further, the activity change, positive = activation in experiment [4] was 7.6% [at 42.5 µM]. For the same molecule, in experiment [17], the max response is -9.35%.
As to `N#Cc1sc2c(=O)c3ccccc3c(=O)c=2sc1C#N`, the Potency in experiment [1] is 4.9 µM (active); in experiment [13] it was 101 µM (active); in experiment [3] it was 61.1 µM (active); in [14], 11 µM (active); in [5], 17.4 µM (active); in experiment [7], 11 µM (active). Further, the Potency in [15] is 15.5 µM (active); in experiment [8], 11 µM (active); in [16] it was 9.77 µM (active); in experiment [17] it was 17.4 µM (active); in experiment [18], 21.9 µM (active); in experiment [9], 17.4 µM (active). The Potency in experiment [19] is 11 µM (active); in experiment [10] it was 12.3 µM (active); in experiment [11], 13.8 µM (active); in experiment [12], 7.76 µM (active). Further, the activity change, positive = activation in experiment [4] is -74.5%. For the same molecule, the Potency result in experiment [6] was “inactive”.
